TRPM1 prom inh = reduces MITF-dependent TRPM1 promoter luciferase signal | SK-MEL-5 TRPM1 promoter luciferase, 24 h | inhibition, % at 12.5 µM | 330,000 compounds, 0.83% hits | AID 488899;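 active = mean inhibition across replicates of 60% or more, whatever share of single replicates reaches that level; inconclusive = some that reach 60%, reason not given; inactive = mean inhibition across replicates below 60%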
N-glyco inh = N-linked glycosylation inhibition. 360,000 compounds, 0.23% hits. D54 ERlucT glycosylation luciferase reporter, 24 h; percent of 100 nM tunicamycin response. reporter increase, % at 12.5 µM;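 active = mean luciferase reporter signal, scaled so untreated is 0 and the glycosylation-blocking control 100, at or above a set limit in every replicate; inconclusive = mean reaches the limit but not every replicate does; inactive = mean below the limit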;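 note: luciferase carries N-glycosylation sites so blocking glycosylation raises the light; 0% = median of neutral control wells and 100% = median of 100 nM tunicamycin wells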
Wnt bcat act = activators of Wnt/beta-catenin signaling. Wnt/beta-catenin reporter cell assay, activator, plate reader. activation, % at 9.35 µM. 300,000 compounds, 1.2% hits. AID 743398; in the data active = activation above about 30%, passing the limit was not always enough; inconclusive = no clear call, values can overlap the other calls;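 note: 0% = neutral control wells and 100% = positive control wells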
PfHsp90 set2 = inhibits growth of yeast expressing Plasmodium falciparum Hsp90; 310,000 compounds, 0.32% hits; S. cerevisiae expressing PfHsp90, BacTiter-Glo ATP, 48 h; yeast lacking PDR1 and PDR3 efflux regulators; inhibition, % at 9.4 µM;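 active = every replicate shows inhibition above about 80%, whatever the replicate mean, limit read from the data; inconclusive = mean inhibition reaches the set limit but some replicate falls short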;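 note: 0% = DMSO neutral controls and 100% = 20 µM radicicol positive controls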
MITF act = MITF TRPM1 promoter activation in melanoma cells; SK-MEL-5 TRPM1-promoter luciferase, 24 h; % of positive control, neutral wells = 0; activation, % at 12.5 µM; 300,000 compounds, 0.75% hits; AID 588334;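 active = mean activation of at least 80% with every replicate also reaching 80%; inconclusive = mean reaches 80% but some replicate falls short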;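 note: 0% = neutral control wells and 100% = parthenolide positive control wells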
NSD2 HMT inh = NSD2 (human) methyltransferase inhibition; NSD2 peptide methylation, AlphaScreen, 120 min; inhibition, % at 12.5 µM; 310,000 compounds, 0.54% hits; O96028; in the data active = inhibition above about 50%
* marks the source's active call; other numbers are inactive results; ? = inconclusive; nt = not tested or not shown. This is a sample that favours compounds with a hit; in the whole collection about 2.9% have one here.

SMILES	TRPM1 prom inh	N-glyco inh	Wnt bcat act	PfHsp90 set2	MITF act	NSD2 HMT inh
COC(=O)c1ccc2[nH]c(C3(O)CCCCC3)c(C)c2c1	-80.2	0.1	?	-9.2	83.5*	nt
O=C(Nc1ccc(N2CCOCC2)c(Cl)c1)c1ccc([N+](=O)[O-])o1	?	?	-25.3	-13.9	-63.2	5.0
CC(=O)N1CCCN(C(=O)Cn2cnc3ccccc3c2=O)CC1	nt	nt	nt	nt	nt	-5.9
O=C(NC1CC1)c1ccc(-c2cnc3cccnn23)cc1	nt	-6.8	34.6*	nt	nt	19.1
COc1ccc2c(c1)CCN1C2CCN2C(=O)CCC21 (stereo not given)	-12.4	1.2	-2.0	2.7	9.7	5.9
COc1ccc(NC(=O)n2ncc3c(C)cccc32)cc1	-33.0	-2.5	39.2*	18.4	38.0	-0.9
CC(C)n1nc(C(=O)Nc2nnc(SCc3c(Cl)cccc3Cl)s2)c2ccccc2c1=O	10.5	0.1	nt	-26.6	-9.7	29.3
C=C(C)Cc1c(C)c(C#N)c2nc3ccccc3n2c1NCCCN(C)C	nt	37.6*	1.1	nt	nt	0.0
c1ccc(-c2onc3cc4c(cc23)OCCO4)cc1	-101.2	-4.3	nt	-16.4	106.4*	3.0
O=C(NCC1CCCO1)c1ccc(-c2ccccc2Cl)o1 (stereo not given)	-121.3	0.3	-4.0	nt	130.2*	4.8
CC(=O)Nc1ccc(N(C(=O)CNC(=O)c2ccco2)C(C(=O)NCc2ccco2)c2ccccc2F)cc1 (stereo not given)	8.5	1.5	-2.4	5.4	-9.3	26.1
O=[N+]([O-])c1ccccc1N/N=C\c1ccccc1F	-71.8	-7.2	57.0*	-28.5	74.9	-1.7
COc1ccccc1C(=O)COC(=O)CN1C(=O)C2CC=CCC2C1=O (stereo not given)	15.1	0.9	-0.5	nt	-14.2	0.2
O=C(Nc1cccc(Cl)c1)Nc1nnc(CSCCOc2ccc(Cl)cc2)s1	67.5*	-6.4	nt	-1.2	-67.4	2.7
CCOc1ccc2nc(SCC3CC3(Cl)Cl)[nH]c2c1 (stereo not given)	nt	1.9	34.6*	-6.2	nt	-5.4
O=C(Oc1ccc(-c2ccccc2)cc1)N1CCCCC1	-123.0	0.3	nt	3.9	126.7*	-0.1
Oc1ccc(C=NNC(=S)Nc2ccc(F)cc2)c(O)c1	-17.9	-9.0	37.3*	nt	17.0	7.9
CCN1CCN(c2c(Cl)cccc2NC(=O)c2ccc([N+](=O)[O-])o2)CC1	101.7*	-13.2	0.3	nt	-101.4	nt
CC(C)C(=O)N1CCN(c2ccc(NC(=O)c3ccc(Br)o3)cc2)CC1	-14.0	-1.2	-7.3	-6.6	17.6	-4.6
COc1cc(C(=O)Nc2ccc(C)cn2)c([N+](=O)[O-])cc1OC	1.9	0.2	0.0	-11.5	-0.3	-1.4
CN1CCN(c2cc(-c3ccc4ccccc4c3)nc3ccnn23)CC1	nt	-2.3	-0.9	nt	nt	-0.5
CC(O)CNc1ncnc2nc[nH]c12 (stereo not given)	-1.2	-1.9	-6.9	19.7	7.9	1.6
COc1cc(/C=C2/CCC/C(=C\c3cc(O)c(OC)c(Cl)c3)C2=O)cc(Cl)c1O	4.7	34.7*	41.4*	13.9	-10.0	9.2
CCOc1ccc(OCCOC(=O)CNC(=O)c2ccc(Cl)cc2Cl)cc1	-8.9	2.9	-1.9	18.4	14.1	-2.3
CC(Oc1ccc(Cl)cc1)C(=O)NNC(=S)NC(=O)c1ccco1 (stereo not given)	0.3	2.7	-4.2	103.1*	1.5	0.2
SMILES	TRPM1 prom inh	N-glyco inh	Wnt bcat act	PfHsp90 set2	MITF act	NSD2 HMT inh
COc1cc(SC)ccc1C(=O)Nc1nc2ccccc2[nH]1	97.0*	-19.7	-0.7	95.8*	-97.3	-3.1
CC(C)(C)C(=O)Nc1ccc(C(=O)Nc2cccnc2)cc1	-76.3	-2.1	49.0*	4.8	68.9	-1.9
Clc1ccc(-n2ncc3c(N4CCCCCC4)ncnc32)cc1	71.0*	-19.1	2.1	29.3	-69.9	nt
Nc1ccc(Br)c2cccnc12	24.8	14.4	9.3	nt	-23.2	99.0*
Nc1[nH]c(C(=O)c2ccc(Br)cc2)c(-c2ccccc2)c1C(=O)NCCc1c[nH]c2ccccc12	nt	nt	-11.2	nt	nt	nt
COc1cc2cc(C)c(SCC(=O)N3c4ccccc4Sc4ccccc43)nc2cc1OC	nt	nt	nt	nt	nt	-1.3
COc1cc(/C=C2\CC/C(=C\c3cc(OC)c(OC)c(OC)c3)C2=O)cc(OC)c1OC	20.5	3.2	nt	10.1	-18.2	2.0
CCCCCCCCNC(C)C(O)c1ccc(SC(C)C)cc1 (stereo not given)	82.9*	-2.3	1.0	-35.1	-82.6	nt

Screening data as filed in PubChem.
